Experimental findings from PubChem BioAssay are described below.

This test in a line: binders of probe aHhip on microarray, primary screen, stem cell growth factor project, biochemical, small-molecule microarray, fluorescence 635/667 (AID 1087).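 Note: score merges spot fluorescence at 667nm with spot signal to noise ratio.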 The settings on record: higher = more signal.
As for `CC1CC/C=C\[C@H]2OC34C=CCN(C(C)(C)C)C(=O)[C@H]3N(CCCCCO)C(=O)[C@@H]4C2C(=O)O1` (stereo not given in full), the composite z-score was -0.261.
For the compound `COc1cc(NN2C(C(O)c3cc(OC)c(OC)c(OC)c3)C=CC3C(=O)N(C)C(=O)C32)cc(OC)c1OC` (stereo not given), the composite z-score is 0.12.
For `[N-]=[N+]=NCc1ccccc1[C@H]1OC(c2ccc(OCCCO)cc2)=N[C@@]1(Cc1ccccc1N=[N+]=[N-])C(=O)NCC(O)CO` (stereo not given in full), the composite z-score is -0.31.
`C=C(COC)/C(=C/C[C@H](OC(=O)c1ccncc1)c1ccccc1OCCO)c1cc(C(=O)OC)ccc1OC` had a composite z-score of -0.442.
Compound `CC(C)=C1C(=O)C(c2ccccc2)=C2CN3C(=O)N(CCc4ccccc4)C(=O)[C@]3(Cc3ccc(C(F)(F)F)cc3)[C@H]21` returned a composite z-score of 0.281.
Next, `NCCCCCCNC(=O)[C@@H]1C[C@@H]2C(=O)N[C@@H](CCCCN)C(=O)N2[C@@H]1c1ccc(O)cc1`: -0.149; `CC(C)[Si](C#CCCCC#N)(O[C@H](c1ccccc1)c1cn(Cc2ccccc2)nn1)C(C)C`: 0.095.
Next, `CC(C)c1ccc(NN2C(C(O)c3ccc(C#N)cc3)C=CC3C(=O)N(c4ccccc4)C(=O)C32)cc1` (stereo not given): -0.0704; `COC(=O)[C@]1(CCS(=O)(=O)c2ccccc2)N=C(c2ccc(OCCCO)cc2)O[C@@H]1c1ccccc1N=[N+]=[N-]`: 0.0102.
Compound `C=C[C@H](C)[C@H](OC(=O)Nc1ccc(SC)cc1)c1ccc(OCCO)cc1` came in with a composite z-score of 0.0972.
Next, `Cc1ccc(S[C@]2(C(=O)NCC(F)(F)F)CC(=O)N(Cc3cc(C(F)(F)F)cc(C(F)(F)F)c3)[C@@H]2c2ccc(CO)cc2)cc1`: -0.0994; `O=C1OCCC=C[C@H]2OC34C=CCN(c5ccc6ccccc6c5)C(=O)[C@H]3N(CCCO)C(=O)[C@@H]4C12` (stereo not given in full): -0.134.
Then `O=C1O[C@H](c2ccccc2)[C@H](c2ccccc2)N2[C@H]1[C@@H](C(=O)O)[C@]1(C(=O)Nc3ccc(C#CCCO)cc31)[C@H]2c1ccccc1OCCO`, with -0.0994; and `COC(=O)[C@@]1(Cc2ccc(F)cc2)[C@H]2c3cc(C(=O)N4CCCC4)n(CCc4c[nH]c5ccccc45)c3C[C@H]2CN1C(=O)c1ccccc1`, with 0.245; and `[N-]=[N+]=Nc1ccccc1C[C@]1(C(=O)N2CCOCC2)COC(c2ccc(OCCCO)cc2)=N1`, with -0.0617.
In turn, `C=CCN1C(=O)[C@]2(CCC(=O)OC(C)(C)C)N=C(c3ccc(OCCCO)cc3)O[C@@H]2c2ccccc21` gave a composite z-score of -0.0994.
Then `O=C1OCCC=C[C@H]2OC34C=CCN(Cn5nnc6ccccc65)C(=O)[C@H]3N(CCCO)C(=O)[C@@H]4C12` (stereo not given in full), with -0.236.
Next, `COCCOC(=O)N1C(=O)[C@@]2(c3ccccc31)[C@H](c1ccc(O)cc1)N1[C@H](c3ccccc3)[C@H](c3ccccc3)OC(=O)[C@H]1[C@@H]2C(=O)N1CCN(c2ncccn2)CC1`: -0.0903.
Then `Cc1ccc(S[C@]2(C(=O)NCC(F)(F)F)CC(=O)N(Cc3cc(C(F)(F)F)cc(C(F)(F)F)c3)[C@@H]2c2ccc(CO)cc2I)cc1`, with -0.409.
In turn, `C#CCN([C@@H](Cc1ccccc1)C(=O)OC)[C@@H](/C=C/C1CC1)[C@H](O)Cc1ccccc1` came in with a composite z-score of -0.169.
`CC(C)C(CO)N1C(=O)[C@@H]2[C@H]3C(=O)OCC=C[C@H]3OC23C=CCN(c2ccc(Cl)cc2)C(=O)[C@@H]13` (stereo not given in full) had a composite z-score of -0.313.
Then `COC(=O)[C@@]1(Cc2ccc(F)cc2)[C@H]2c3cc(C(=O)N4CCCC4)n(Cc4ccc(C)c(F)c4F)c3C[C@H]2CN1C(=O)c1ccccc1`, with -0.0618; and `COc1ccccc1CN1C(=O)c2ccccc2[C@](Cc2ccccc2I)(C(=O)O)[C@@H]1c1ccc(CO)cc1`, with 0.305.
Next, `COc1ccc([C@H]2OC[C@@H]3C[C@H](Cc4ccccc4)C(=O)N32)cc1`: 0.107; `COCCOC(=O)N1C(=O)[C@@]2(c3cc(C#CC4(O)CCCCCC4)ccc31)[C@H](c1ccc(O)cc1)N1[C@H](c3ccccc3)[C@H](c3ccccc3)OC(=O)[C@H]1[C@@H]2C(=O)N1CCN(c2ncccn2)CC1`: 0.132.
The compound `CCCC1(C(=O)OC)C=C2C(=C(C)C(=O)C2C)CN1` (stereo not given) had a composite z-score of -0.0645.
`COc1cc(NN2C(C(O)c3ccco3)C=CC3C(=O)N(C)C(=O)C32)cc(OC)c1OC` (stereo not given): the composite z-score worked out at 0.837.
Next, `CCCNC(=O)[C@@H]1c2ccccc2C(=O)N(Cc2ccc(OC(F)(F)F)cc2)[C@H]1c1ccc(CO)cc1`: -0.0237.
Then `C=CC[C@@H](OC(=O)Nc1ccc(OC)cc1)c1ccc(O)c(F)c1`, with -0.216.
`CCCC[C@@H](O)C1=C(COC)C[C@H]2C(=O)N(Cc3ccccc3)C(=O)[C@H]2[C@H]1CO` displayed a composite z-score of -0.0645.
Then `CC(C)NC(=O)[C@@]1(c2ccc([N+](=O)[O-])cc2)CC(=O)N(C2CCCCC2)[C@@H]1c1ccc(CO)cc1`, with -0.172; and `CC1CC/C=C\[C@H]2OC34C=CCN(c5ccc(Cl)cc5)C(=O)[C@H]3N(C(C)CO)C(=O)[C@]4(C)C2C(=O)O1` (stereo not given in full), with -0.0618.
As to `COc1cc2c(cc1O)C(C1CC1)N(Cc1cccc(OC(F)(F)F)c1)CC2` (stereo not given), the composite z-score is 0.132.
As to `CC(c1ccccc1)C(O)C1C=CC2C(=O)N(C)C(=O)C2N1Nc1ccccc1` (stereo not given), the composite z-score was determined as 0.0578.
Next, `CCOC(=O)C1=CC[C@@H](c2ccccc2F)N(S(=O)(=O)c2ccc(C)cc2)[C@H]1c1ccccc1`: -0.11.
